In the library only some 11% were active in any assay of this set; here they are far more common.
ALDH1A1 inh = inhibitors of human aldehyde dehydrogenase 1A1. Purified ALDH1A1, NADH fluorescence, propionaldehyde substrate. Potency, µM (highest dose often 75.3 µM), usual class: inhibitors. hit rate 7.3% among 220,000. AID 1030
Target sequence (P00352 whole entry, looked up): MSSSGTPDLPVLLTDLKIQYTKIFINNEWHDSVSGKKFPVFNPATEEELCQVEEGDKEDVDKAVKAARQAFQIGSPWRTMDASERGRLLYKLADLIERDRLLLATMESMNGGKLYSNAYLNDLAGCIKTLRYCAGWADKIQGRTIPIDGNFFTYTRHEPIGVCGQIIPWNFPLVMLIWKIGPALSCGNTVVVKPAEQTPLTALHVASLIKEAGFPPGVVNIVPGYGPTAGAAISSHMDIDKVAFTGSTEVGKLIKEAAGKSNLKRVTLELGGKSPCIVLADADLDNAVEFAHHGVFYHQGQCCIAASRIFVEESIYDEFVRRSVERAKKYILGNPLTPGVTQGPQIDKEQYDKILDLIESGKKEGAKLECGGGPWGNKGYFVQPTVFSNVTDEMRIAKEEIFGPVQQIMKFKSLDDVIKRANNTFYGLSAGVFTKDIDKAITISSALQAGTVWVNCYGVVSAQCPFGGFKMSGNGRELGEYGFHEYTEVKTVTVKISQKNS
PNC inhibitor = perinucleolar compartment assembly inhibition; activity change (PNC), negative = inhibition, % at 10 µM; hit rate 3.1% among 140,000; AID 2417; PC3M PTB-GFP, PNC prevalence imaging, 16 h; active compounds read low;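 active = readout at or below -70, meaning at least 70% loss of cells showing the perinucleolar compartment, a nuclear body marking cancer cells; inconclusive = readout between -30 and a set limit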
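Read-out is percentage of cells bearing a perinucleolar compartment, from automated 20x imaging of fixed, Hoechst-stained PC3M PTB-GFP cells. Cells were seeded 4 h, then exposed 16 h to compound (23 nl of library stock) in duplicate plates.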
JMJD2E inh = inhibitors of human JMJD2E histone demethylase | Potency, µM (titrated, usually from 57.1 µM), hits mostly inhibitors | B2RXH2 | hit rate 1.6% among 230,000 | JMJD2E catalytic domain, FDH-coupled NADH fluorescence (FDH is formaldehyde dehydrogenase) | AID 2147; also: nearly all actives have a fitted effect of over 50% in size
HPGD block = HPGD (human) dehydrogenase inhibition | P15428 | purified HPGD, NADH fluorescence kinetic, PGE2 substrate | Potency, µM, most hits filed as inhibitors | hit rate 4.3% among 150,000 | AID 894
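20 nM HPGD preincubated 15 min at room temperature with compound in 50 mM Tris-HCl pH 8, 0.01% Tween 20. Started with 1 mM NAD+ and 30 uM prostaglandin E2; NADH fluorescence (360/450 nm) read 5 times over 30-s intervals, last minus first.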
Each line names hits and unclear results; the compound was inactive in the other large screens. Unless noted, calls follow the shape of the dose curve; as a rule, active = well fitted inhibition curve with a large enough effect (not every such curve was filed as active); inconclusive = small, poorly fitted or top-dose-only effect, or another doubt; inactive = no such curve, though single readings can be large or run the other way.

O=[N+]([O-])c1nn(-c2ccc3c(c2)OCCO3)n(O)c1=Nc1ccccc1	ALDH1A1 inh 11µM, PNC inhibitor inconclusive
CCCCn1c(-c2csc3ccccc23)n[nH]c1=S	ALDH1A1 inh inconclusive, HPGD block inconclusive
COCCN(C(=O)CCc1ccc(OC)cc1)c1nnc(-c2ccncc2)s1	ALDH1A1 inh 22µM, JMJD2E inh inconclusive (no result: PNC inhibitor, HPGD block)
COc1ccccc1CNC(=O)c1cccc(C)c1[N+](=O)[O-]	HPGD block 18µM
COc1cccc(-c2nn3c(-c4ccco4)nnc3s2)c1	ALDH1A1 inh 3.55µM, HPGD block inconclusive
CCCCN1C(=O)C(O)(CC(=O)c2c(C)coc2C)c2ccccc21 (stereo not given)	ALDH1A1 inh 10µM (no result: PNC inhibitor, HPGD block)
Cc1ccc(C=Nc2ccccc2C(=O)Nc2ccccc2)cc1	ALDH1A1 inh inconclusive, JMJD2E inh inconclusive, HPGD block inconclusive
O=C(c1ccc(NC(=S)NCc2ccco2)cc1)N1CCCCC1	ALDH1A1 inh 22µM (no result: PNC inhibitor, HPGD block)
COc1ccc2[nH]cc(CCNS(=O)(=O)c3ccccc3)c2c1	ALDH1A1 inh inconclusive (no result: PNC inhibitor, HPGD block)
CCOC(=O)c1c(C)oc2cc(Br)c(OC(C)C(=O)OCC)cc12 (stereo not given)	PNC inhibitor -100.0
CCCc1nc2c(sc3nc4c(cc32)COC(C)(C)C4)c(=O)n1Cc1ccco1	ALDH1A1 inh 0.891µM, PNC inhibitor inconclusive, JMJD2E inh inconclusive, HPGD block inconclusive
Cc1sc2nc(SCC(=O)NCc3cccs3)[nH]c(=O)c2c1C	HPGD block 25.1µM
Cc1ccc(NC(=O)CN2C(=O)S/C(=C\c3cc(C)n(C)c3C)C2=O)cc1	none
Cc1cccc(NC(=O)C2CCCC2)c1	none
CCNC(=S)Nc1scc(-c2ccccc2)c1C(=O)OCC	ALDH1A1 inh 28µM
O=C(NCc1cccs1)C1CCC(CNS(=O)(=O)c2cccc3nsnc23)CC1 (stereo not given)	ALDH1A1 inh 22.4µM, PNC inhibitor inconclusive
CCSc1nc2c(c(=O)[nH]1)C(c1ccc(C)cc1)C1=C(CCCC1=O)N2 (stereo not given)	JMJD2E inh inconclusive (no result: PNC inhibitor, HPGD block)
O=C(/C=C/c1ccccc1)N1CCC(N2CCC(C(=O)N3CCOCC3)CC2)CC1	none (no result: PNC inhibitor, HPGD block)
COc1ccc(Cl)cc1NC(=O)c1nc2nc(C)cc(C(F)F)n2n1	none
CCN(C(=O)COC(=O)/C=C/c1ccc(S(=O)(=O)N2CCc3ccccc32)cc1)C1CCS(=O)(=O)C1 (stereo not given)	ALDH1A1 inh 5µM (no result: PNC inhibitor, HPGD block)
CN(C)C(=O)COC(=O)c1ccccc1NC(=O)c1ccco1	none (no result: PNC inhibitor, HPGD block)
O=C(NC1CCCCC1)c1cc2nc3c(c(C(F)(F)F)n2n1)CCCC3	ALDH1A1 inh inconclusive, HPGD block 28µM
O=c1/c(=C/c2ccco2)sc2nc(-c3ccccc3Br)nn12	ALDH1A1 inh inconclusive, JMJD2E inh 25.1µM, HPGD block inconclusive
CCN(CC)S(=O)(=O)c1cccc(C(=O)Oc2cccc(NC(=O)c3cccs3)c2)c1	PNC inhibitor -108
CC(C)(C)OC(=O)N1CCC(C(=O)N[C@@H](Cc2ccccc2)C(=O)O)(c2ccccc2)CC1	none
O=C(c1cccs1)N1CCCN(c2ncnc3scc(-c4ccccc4)c23)CC1	ALDH1A1 inh inconclusive (no result: PNC inhibitor, HPGD block)
CCN1C(=O)C(O)(CC(=O)c2cc(C)ccc2C)c2ccccc21 (stereo not given)	ALDH1A1 inh inconclusive
O=C(CSc1nc2ccccc2n1CCc1ccccc1)c1ccc(O)c(O)c1	ALDH1A1 inh 14µM, JMJD2E inh 22µM (no result: PNC inhibitor, HPGD block)
Cc1cccc2cc(CN(CCCN3CCOCC3)Cc3nnnn3C(C)(C)C)c(=O)[nH]c12	ALDH1A1 inh 25µM
Cc1cc(C)c2cc(C(c3nnnn3C3CCCC3)N3CCOCC3)c(=O)[nH]c2c1 (stereo not given)	ALDH1A1 inh 14µM, JMJD2E inh inconclusive, HPGD block inconclusive
CC1=NN(c2ccccc2)C(=O)C1N=Nc1ccccc1 (stereo not given)	none
COc1ccc(-c2nc(SC)n(C)c(=O)c2C#N)cc1OC	ALDH1A1 inh inconclusive, JMJD2E inh inconclusive, HPGD block inconclusive
O=[N+]([O-])c1cccc(C(=S)N2CCN(c3ccc(F)cc3)CC2)c1	ALDH1A1 inh 22µM (no result: PNC inhibitor, HPGD block)
NCCNC(=S)S	ALDH1A1 inh 3.16µM, HPGD block 3.55µM (no result: PNC inhibitor, JMJD2E inh)
CCN1C(C)=C(C)S/C1=C1\SC(=S)N(C2CCCCC2)C1=O	none (no result: PNC inhibitor, HPGD block)
COc1ccc(-c2nc(-c3ccccc3)[nH]c(=O)c2C#N)cc1	HPGD block 20µM
Cc1cc(/C=C2/SC(=S)N(c3ccc([N+](=O)[O-])cc3)C2=O)c(C)n1-c1cccnc1	ALDH1A1 inh 1.26µM, HPGD block inconclusive
CCCCN1C(=O)N(C)C2C1N(C)C(=O)N2CCCC (stereo not given)	PNC inhibitor -100.0
COc1ccc(Nc2oc(COc3ccccc3OC)nc2C#N)cc1	HPGD block 14µM
CCNC(=O)C1CC(=O)OC12CCCCC2 (stereo not given)	none
COc1cccc(OCc2nnc(SCC(=O)NCc3ccco3)n2CCc2ccccc2)c1	ALDH1A1 inh 22.4µM
COCCNC(=S)Nc1ccc(N2CCCCC2)cc1	ALDH1A1 inh 8.9µM (no result: PNC inhibitor, HPGD block)
O=C(Cn1c(C(F)(F)F)nc2ccccc21)N/N=C/c1ccco1	none (no result: PNC inhibitor, HPGD block)
S=c1nc[nH]c2c1sc1nc(-c3ccccc3)c3c(c12)CCCC3	ALDH1A1 inh 2.5µM
Cc1[nH]nc(SCC(=O)NC2CCCCC2)c1[N+](=O)[O-]	none (no result: PNC inhibitor, HPGD block)
CCN1/C(=C/C=C/C=C/c2sc3ccccc3[n+]2CC)Sc2ccccc21	ALDH1A1 inh inconclusive, JMJD2E inh 22µM
Cc1ccc(NC(=S)NCCc2ccc(S(N)(=O)=O)cc2)cc1C	ALDH1A1 inh inconclusive, PNC inhibitor -109 (no result: HPGD block)
CCOC(=O)c1ccc(NC(=O)CSc2nnc(CNc3ccc(C)cc3)n2C)cc1	PNC inhibitor -100
N#CNc1nc(O)cc(=O)[nH]1	none (no result: PNC inhibitor, HPGD block)
COc1cc(C2=NOC(C(=O)NCc3cccs3)C2)cc(OC)c1OC (stereo not given)	PNC inhibitor -104.2
COc1ccccc1CNC(=O)c1ccc(N2CCOCC2)c([N+](=O)[O-])c1	ALDH1A1 inh inconclusive (no result: PNC inhibitor, HPGD block)
CCCNC(=S)Nc1ccc(S(N)(=O)=O)cc1	none (no result: PNC inhibitor, HPGD block)
CCc1nc(SCc2ccc(Cl)cc2)n[nH]1	none (no result: PNC inhibitor, HPGD block)
Cn1ccnc1SCC(=O)c1ccc(Cl)cc1	ALDH1A1 inh 14µM (no result: PNC inhibitor, HPGD block)
O=Nc1ccc(NO)cc1	ALDH1A1 inh 10µM (no result: PNC inhibitor, JMJD2E inh)
Cc1c(/C=N\NC(=O)c2csc3ccccc23)cnn1C	none
O=c1cnc2cncnc2n1Cc1ccccc1Cl	ALDH1A1 inh 3.5µM (no result: PNC inhibitor, JMJD2E inh, HPGD block)
COCCn1c(=S)[nH]c2cc(OC)c(OC)cc2c1=O	ALDH1A1 inh 32µM, PNC inhibitor inconclusive
CCCCC1=CC2=CC(=O)C(C)(OC(=O)CC)C(=O)C2=CN1Cc1ccccc1 (stereo not given)	JMJD2E inh inconclusive (no result: PNC inhibitor)
c1cc(N2CCCC2)ccc1C(c1nnnn1C1CCCCC1)N1CCOCC1 (stereo not given)	ALDH1A1 inh 25.1µM, JMJD2E inh inconclusive (no result: HPGD block)
COC(=O)c1ccccc1NC(=O)c1noc2c1CCC2	ALDH1A1 inh inconclusive
Cc1cc(C(=O)COC(=O)Cc2n[nH]c(=O)c3ccccc23)c(C)n1-c1cccc(C(F)(F)F)c1	ALDH1A1 inh 7.9µM
CCCC(=O)N1CCN(c2ccc(NC(=S)NC(=O)c3cccc(C)c3)cc2)CC1	ALDH1A1 inh 20µM (no result: PNC inhibitor, HPGD block)

Screening results as filed in PubChem BioAssay.
